Compound activity: PubChem BioAssay, National Center for Advancing Translational Sciences (NCATS)
MCF10A rereplic: DNA re-replication induction in MCF 10a cells | MCF 10A DNA re-replication, Hoechst nuclear intensity, 48 h | Potency, µM (doses to about 46.1 µM), actives largely listed as activators | 2.9% of 350,000 active | AID 624296; note: nearly all actives have a fitted effect of over 50% in size
KB-V1 cytotox: KB-V1 MDR subline cytotoxicity; KB-V1 MDR cells viability, CellTiter-Glo, 72 h; Potency, µM (titrated, usually from 46.1 µM), usual class: cytotoxic; 3.4% of 400,000 active; AID 1347076; note: nearly all actives have a fitted effect of over 60% in size
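KB-V1 cells (P-gp-expressing MDR subline of KB-3-1) in phenol-red-free DMEM with 10% FBS were exposed to library compounds over a concentration series for 72 h at 37 degrees C. Viability read by CellTiter-Glo luminescence; concentration-effect curves fitted after normalization.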
PTAP TSG101 blk: blocks PTAP/TSG101 interaction to inhibit HIV-1 budding; Q99816; Fluorescence polarization, FITC-PTAP peptide / Tsg101 binding; Potency, µM (doses to about 115 µM), usual class: inhibitors; 340,000 tested, under 10 active; AID 493005; active = well fitted inhibition curve with a large enough effect in the main read-out, with a control signal flat, not every such curve was filed as active; inconclusive = small, poorly fitted or top-dose-only effect, or effect the other way, or a change in a side signal; inactive = no such curve, though single readings can be large or run the other way
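Tsg101 binding domain (10 uM final) was mixed with compound and a FITC-labeled PTAP peptide (50 nM final) in HEPES pH 7.5 buffer with NaCl, Tween 20, EDTA and TCEP; fluorescence polarization was read after 20 min at r.t.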
RGS4 inhibitor: human RGS4 inhibition; P49798; Transcreener GDP fluorescence polarization, RGS4-accelerated GTP hydrolysis; Potency, µM (series often up to 114 µM), most hits filed as inhibitors; 0.039% of 390,000 active; AID 504845; note: nearly all actives have a fitted effect of over 75% in size
Target sequence (P49798 whole entry, looked up): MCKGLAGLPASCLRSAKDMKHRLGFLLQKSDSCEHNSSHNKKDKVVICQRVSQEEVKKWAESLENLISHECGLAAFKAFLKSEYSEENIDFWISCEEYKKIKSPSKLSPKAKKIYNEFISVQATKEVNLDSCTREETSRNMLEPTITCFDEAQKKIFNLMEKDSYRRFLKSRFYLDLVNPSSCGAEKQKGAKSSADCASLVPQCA
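MLSMR compounds (23 nl, pin-transferred) preincubated 10 min at room temperature with a 500nM (2x) first reagent, then RGS4 at 900nM (2x) plus Transcreener GDP mix added; fluorescence polarization (620/688 nm) read before and after 90 min at 30 °C.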
KB-3-1 cytotox: kills parental KB-3-1 adenocarcinoma cells | KB-3-1 viability, CellTiter-Glo ATP luminescence, 72 h | Potency, µM (titrated, usually from 46.1 µM), usual class: cytotoxic | 1.4% of 400,000 active | AID 1347075; note: nearly all actives have a fitted effect of over 60% in size
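Multi-concentration cytotoxicity screen in KB-3-1 cells grown in DMEM lacking phenol red with 10% FBS. After 72 h at 37 °C with compound, ATP-dependent luminescence was recorded.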
SW480 rerep: inducers of DNA re-replication in SW480 colon cancer cells. SW480 DNA re-replication, Hoechst DNA content imaging, 48 h. Potency, µM (highest dose often 46.1 µM), hits mostly activators. 1.8% of 340,000 active. AID 624297; note: nearly all actives have a fitted effect of over 55% in size
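Cells (250 per well) received 23 nL compound or DMSO by pin tool and were kept 48 hr at 37 C, 5% CO2. Nuclei were then stained with Hoechst for 40 min and scanned for DNA content.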
Large screens that a line does not name were inactive. Most compounds without a hit are left out; they make up all but 6.6% or so of the library. Unless noted, calls come from the whole dose curve; as a rule, active = well fitted curve in the direction sought with a large enough effect; inconclusive = small, poorly fitted or top-dose-only effect, or another doubt; inactive = no such curve, though single readings can be large; an effect the other way counts as inactive or inconclusive.

COc1ccc(CCNc2nc(SCc3ccc(Cl)cc3)nc3ccccc23)cc1OC	none (no result: MCF10A rereplic, KB-V1 cytotox, PTAP TSG101 blk, KB-3-1 cytotox, SW480 rerep)
Cn1c(=O)n(C)c2cc([N+](=O)[O-])c(N3CCN(C(=O)c4ccccc4Cl)CC3)cc21	KB-V1 cytotox 16.4µM, KB-3-1 cytotox 23.1µM
c1ccc(Cn2nnnc2C(c2cccs2)N2CCCCCC2)cc1 (configuration not stated)	KB-V1 cytotox 16µM
Cc1nc2sc(C(N)=O)c(N)c2c(-c2ccc(Br)cc2)c1C(=O)Nc1ccc(Cl)cc1	KB-V1 cytotox inconclusive (no result: MCF10A rereplic, PTAP TSG101 blk, SW480 rerep)
CCOc1ccc(NC2=CC(=O)C(=O)c3ccccc32)cc1	MCF10A rereplic inconclusive, KB-V1 cytotox 4.1µM, KB-3-1 cytotox 6.5µM, SW480 rerep 13µM
C=C1CC2C3C=C(C)C4=CC(=O)CCC4(C)C3CCC2(C)[C@@]1(OC(C)=O)C(C)=O (some centres not stated)	none (no result: KB-V1 cytotox, PTAP TSG101 blk, RGS4 inhibitor, KB-3-1 cytotox)
O=C(NCCCN1CCCC1=O)c1cc(S(=O)(=O)N2CCOCC2)c(Cl)cc1Cl	SW480 rerep 4.6µM
Cc1cc(C)cc(OCC(O)CN2CCC(CN3C(=O)c4cccc5cccc(c45)C3=O)CC2)c1 (configuration not stated)	MCF10A rereplic inconclusive, KB-V1 cytotox 5.8µM, KB-3-1 cytotox inconclusive
Cn1c(-c2c(N)n(CCCc3ccccc3)c3nc4ccccc4nc23)nc2ccccc21	MCF10A rereplic inconclusive, KB-V1 cytotox 9.2µM, KB-3-1 cytotox inconclusive, SW480 rerep 16.4µM
O=C(NCCn1cc(SCc2ccccc2)c2ccccc21)c1c(F)cccc1F	none
Cc1ccc(C(C)C)c(OCCn2ccnc2C)c1	none
O=S1(=O)c2ccc(Br)cc2N2CCC[C@@H]2CN1Cc1ccccc1	MCF10A rereplic inconclusive, KB-3-1 cytotox inconclusive, SW480 rerep 2.9µM
Cc1ccccc1-n1c(C)nnc1SCC(=O)N1CCc2ccccc2C1	MCF10A rereplic inconclusive, KB-V1 cytotox 6.5µM
O=C(c1ccc2c3n(nc2c1)-c1ccccc1CO3)N1CCOCC1	KB-V1 cytotox inconclusive, KB-3-1 cytotox 7.3µM (no result: PTAP TSG101 blk)
COC(=O)C1=C(C)NC(=O)NC1c1ccc(OC)c(OC)c1 (configuration not stated)	KB-V1 cytotox inconclusive (no result: MCF10A rereplic, PTAP TSG101 blk, RGS4 inhibitor, SW480 rerep)
S=C(Nc1ccccc1)N1CCC(Cc2ccccc2)CC1	KB-3-1 cytotox 12µM
c1ccc2c(c1)ncn2-c1ncnc2sc3c(c12)CCCC3	none
Cc1ccc(-c2nnc(OCc3cccnc3)c3ccccc23)cc1	KB-V1 cytotox 16µM
Cc1nc(-n2nnc3ccccc32)c2c3c(sc2n1)CCCC3	MCF10A rereplic inconclusive, KB-V1 cytotox 13µM, KB-3-1 cytotox inconclusive
CCCC1=Nc2cc(C(=O)NC3CCCC3)ccc2Sc2ccc(C)cc21	none (no result: MCF10A rereplic, KB-V1 cytotox, PTAP TSG101 blk, KB-3-1 cytotox, SW480 rerep)
NC(=S)n1[nH]c(-c2ccc([N+](=O)[O-])cc2)c(N=Nc2ccc(Cl)cc2)c1=O	RGS4 inhibitor inconclusive, KB-3-1 cytotox 18µM
CCCC1=Nc2cc(C(=O)NC3CCCCC3)ccc2Sc2ccc(C)cc21	KB-V1 cytotox 0.82µM, KB-3-1 cytotox 0.52µM (no result: MCF10A rereplic, PTAP TSG101 blk, SW480 rerep)
COc1ccc(N2CC(O)=C(c3nc4ccccc4s3)C2=N)cc1	none
COc1ccc(C(=O)COC(=O)C(CC(C)C)N2C(=O)c3ccccc3C2=O)cc1 (configuration not stated)	KB-V1 cytotox 8.2µM
COc1cc(C2C(C(=O)Nc3ccc(C)cc3C)=C(C)Nc3nc4ccccc4n32)cc(OC)c1OC (configuration not stated)	KB-V1 cytotox inconclusive (no result: MCF10A rereplic, PTAP TSG101 blk, SW480 rerep)
Clc1ccc(Cc2nn3c(Cn4nnc5ccccc54)nnc3s2)cc1	KB-V1 cytotox 4.1µM
CC(C)c1onc(C(=O)N2CCN(c3ccccc3)CC2)c1[N+](=O)[O-]	SW480 rerep inconclusive
CC1(C)[C@@H](O)CC[C@]2(C)[C@H]3C(=O)C=C4[C@@H]5C[C@@](C)(C(=O)O)CC[C@]5(C)CC[C@@]4(C)[C@]3(C)CC[C@@H]12	none
